# Reference: PubChem BioAssay (NCI)
# About 79,000 compounds went through this panel and 15% of them were active in at least one assay; those are over-represented in the sample as a whole. A number with no mark means an inactive call. The source made the active and inactive calls. Cut-off read from the data, not from the text of the source: active = growth inhibition above about 70%; inactive = the rest.
# Experiments:
# [1] = NCI Yeast Anticancer Drug Screen. Data for the rad50 strain (AID 155);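 note: 0% = growth of vehicle-only cultures of the same strain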; conditions: S. cerevisiae rad50 strain growth inhibition, stronger effect = higher value
# Method in brief: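 Inhibition values express reduced yeast growth in compound-treated cultures relative to vehicle-treated controls.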
# [2] = NCI Yeast Anticancer Drug Screen. Data for the mec2-1 strain (AID 157); conditions: S. cerevisiae mec2-1 strain, stronger effect = higher value
# Method in brief: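 Vehicle-treated cultures served as reference for growth inhibition of compound-exposed mec2-1 yeast.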
# [3] = NCI Yeast Anticancer Drug Screen. Data for the sgs1 mgt1 strain (AID 161);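 note: 0% = growth of cultures given vehicle only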; conditions: S. cerevisiae sgs1 mgt1 strain, stronger effect = higher value
# Method in brief: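 Genetically altered yeast, compound exposure, growth inhibition relative to vehicle.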
# [4] = NCI Yeast Anticancer Drug Screen. Data for the cln2 rad14 strain (AID 165);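 note: 0% = growth equal to vehicle treated cultures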; conditions: S. cerevisiae cln2 rad14 strain, stronger effect = higher value
# Method in brief: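 Each compound was tested on cln2 rad14 yeast. Inhibition of growth was calculated against vehicle-exposed controls.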
# [5] = NCI Yeast Anticancer Drug Screen. Data for the bub3 strain (AID 167); conditions: S. cerevisiae bub3 mutant strain, stronger effect = higher value
# Method in brief: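 Steps: expose the mutant yeast strain to compound; grow alongside vehicle-treated cultures; measure growth; express inhibition against the vehicle cultures.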
# [6] = NCI Yeast Anticancer Drug Screen. Data for the mlh1 rad18 strain (AID 175); conditions: S. cerevisiae mlh1 rad18 strain growth inhibition, stronger effect = higher value
# Method in brief: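 Vehicle-treated cultures served as the reference for growth inhibition in a yeast strain carrying DNA damage repair alterations exposed to each compound.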
# [7] = at 5.0 µM (retest, dose inferred, filed as 0.5)
# [8] = at 50.0 µM (retest, dose inferred, filed as 5.0)
SMILES,"growth inhibition [1, 7]","growth inhibition [1, 8]",growth inhibition ([1]; at 50.0 µM),"growth inhibition [2, 7]","growth inhibition [2, 8]",growth inhibition ([2]; at 50.0 µM),"growth inhibition [3, 7]","growth inhibition [3, 8]",growth inhibition ([3]; at 50.0 µM),"growth inhibition [4, 7]","growth inhibition [4, 8]",growth inhibition ([4]; at 50.0 µM),"growth inhibition [5, 7]","growth inhibition [5, 8]",growth inhibition ([5]; at 50.0 µM),"growth inhibition [6, 7]","growth inhibition [6, 8]",growth inhibition ([6]; at 50.0 µM)
COc1cc(C(=O)NC(CCC(=O)O)C(=O)O)ccc1N(C)Cc1cnc2nc(N)nc(N)c2n1 (stereo not given),-4%,66%,89.8% (active),-3%,93% (active),97.2% (active),-7%,44%,83.8% (active),2%,-10%,-21.4%,-6%,-6%,40.4%,-51%,29%,74.1% (active)
CCOC(=O)c1c(I)[nH]c(I)c1C,-1%,11%,30.3%,0%,5%,10.2%,-1%,14%,22.2%,-1%,3%,10.6%,4%,3%,38.5%,2%,9%,42.3%
C=C(Cl)C(=NC(C)(C)C)Nc1ccccc1C,27%,53%,69.3%,20%,56%,74.9% (active),25%,61%,81.4% (active),29%,37%,66%,22%,60%,83.8% (active),30%,80% (active),40.1%
Cc1ccc(S(=O)(=O)Oc2ccc3oc4c(CO)ccc(NCCN(C)C)c4c(=O)c3c2)cc1,3%,5%,16.6%,0%,-32%,-17.6%,2%,16%,97.8% (active),1%,7%,-2.35%,3%,4%,-9.25%,3%,14%,43%
O=C(CNC(=O)c1ccccc1)NNc1ccccc1,16%,62%,86.7% (active),4%,65%,71.2% (active),8%,67%,32.8%,3%,68%,48.8%,7%,89% (active),32.5%,30%,93% (active),86.9% (active)
O=[N+]([O-])c1ccc(Cl)cc1C=NC12CC3CC(CC(C3)C1)C2,15%,16%,80.8% (active),12%,13%,69%,16%,23%,22.4%,3%,14%,8.55%,4%,9%,4.2%,13%,15%,54.6%
CC(=O)c1c(CO[N+](=O)[O-])n([O-])c2ccccc2[n+]1=O,11%,60%,69.4%,7%,20%,13.6%,13%,40%,42.5%,-1%,17%,22%,-1%,-4%,15.7%,1%,33%,45.9%
Nc1cc2c(c[n+](CCCCCCCCCC[n+]3cc4c5ccccc5c(N)cc4c4ccccc43)c3ccccc23)c2ccccc12,20%,94% (active),88% (active),36%,96% (active),91.8% (active),56%,95% (active),85% (active),16%,92% (active),87.8% (active),58%,95% (active),81% (active),63%,95% (active),83.6% (active)
COC1(CO)C(=O)N(C)CC(=O)N1C (stereo not given),1%,99% (active),99.3% (active),10%,99% (active),99.7% (active),5%,99% (active),99.3% (active),-7%,20%,99.7% (active),0%,99% (active),99.5% (active),1%,99% (active),99.3% (active)
NC(=Nc1cc2ccccc2c2ccccc12)/N=C(/N)Nc1cc2ccccc2c2ccccc12,99% (active),97% (active),60.6%,100% (active),99% (active),56.2%,99% (active),98% (active),51.1%,99% (active),98% (active),50.8%,99% (active),98% (active),60%,99% (active),98% (active),51.7%
CC(=O)OCC(=O)[C@@]1(O)[C@H](C)C[C@H]2[C@@H]3C=C(C)C4=Cc5c(cnn5-c5ccccc5)C[C@]4(C)[C@@]3(F)[C@@H](O)C[C@@]21C,0%,81% (active),82.4% (active),0%,36%,69.5%,35%,91% (active),83.2% (active),19%,88% (active),73.4% (active),-1%,79% (active),24.1%,46%,87% (active),87.7% (active)
CCC(=O)N1c2ccccc2CC1c1c[nH]c2ccccc12 (stereo not given),-4%,98% (active),95.2% (active),-10%,98% (active),30.8%,-3%,98% (active),77.4% (active),-56%,99% (active),74.5% (active),-10%,78% (active),8.15%,1%,98% (active),93.3% (active)
C/C=C(/CN/C(=C\[N+](=O)[O-])c1ccccc1)c1ccccc1,0%,87% (active),96.5% (active),-4%,86% (active),95% (active),0%,79% (active),94.3% (active),-1%,37%,75.2% (active),8%,74% (active),92.7% (active),-8%,84% (active),95.5% (active)
CCOC(=O)/C(=C/c1ccccn1)C(=O)c1ccccc1,19%,85% (active),85.8% (active),18%,93% (active),85.7% (active),17%,85% (active),84.8% (active),39%,85% (active),76.7% (active),67%,96% (active),88.7% (active),53%,94% (active),79.6% (active)
N/N=C(\N)c1ccc2ccc3cccnc3c2n1,1%,73% (active),74% (active),2%,73% (active),42.3%,-2%,77% (active),56.8%,-7%,62%,45.9%,-3%,59%,41.5%,13%,79% (active),52.8%
COC(=O)c1[nH]cnc1/N=N/N(C)C,98% (active),98% (active),98.8% (active),99% (active),99% (active),98.9% (active),99% (active),99% (active),99.5% (active),99% (active),98% (active),99% (active),49%,49%,98.8% (active),98% (active),99% (active),99.3% (active)
O=C(CC(c1ccccc1Cl)C(C(=O)O)c1ccccc1)c1ccccc1 (stereo not given),4%,72% (active),81% (active),4%,71% (active),71.7% (active),6%,72% (active),92.5% (active),6%,83% (active),91.5% (active),-4%,67%,43.6%,-1%,78% (active),92.1% (active)
N#CSCc1ccc(Cl)c(CSC#N)c1,18%,99% (active),99% (active),4%,99% (active),99.3% (active),8%,99% (active),98.8% (active),10%,98% (active),98.2% (active),16%,100% (active),98.8% (active),10%,99% (active),99% (active)
COc1ccc(OC)c(C(Cc2ccnc3ccccc23)Cc2ccnc3ccccc23)c1,1%,97% (active),99% (active),-14%,97% (active),99.2% (active),3%,99% (active),99% (active),1%,99% (active),98.6% (active),10%,98% (active),98.8% (active),-3%,97% (active),98.8% (active)
O=[N+]([O-])c1ccc(-[n+]2ccc3ccccc3c2)c([N+](=O)[O-])c1,14%,78% (active),72.4% (active),8%,80% (active),52.3%,11%,79% (active),82.4% (active),10%,61%,37.4%,6%,59%,78% (active),40%,90% (active),81.6% (active)
